eIF4H FP inh = inhibitors of RNA binding by human eIF4H; Q15056; eIF4H fluorescence polarization binding assay; inhibition, % at 35 µM; 0.94% of 290,000 active; AID 2012;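 note: calls also rest on retests at 20 µM and on dose response follow-up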
PERK inh = inhibitors of human PERK kinase | AID 1416 | 0.17% of 220,000 active | Q9NZJ5 | inhibition, % at 5.6 µM | CHO PERK-DD fusion, SEAP luminescence translation reporter;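 active = inhibition above the mean inhibition of all tested compounds plus 3 SD, set separately per screening campaign, cut at about 2.9% in these data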;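 note: PERK kinase domain activated by AP20187 dimerizer at 100 nM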
PABP polyA inh = blocks human PABP binding to poly(A) RNA | AID 2014 | 1% of 290,000 active | fluorescence polarization | P11940 | inhibition, % at 35 µM;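 note: calls also rest on retests at 20 µM and on dose response follow-up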
Target sequence (P11940 whole entry, looked up): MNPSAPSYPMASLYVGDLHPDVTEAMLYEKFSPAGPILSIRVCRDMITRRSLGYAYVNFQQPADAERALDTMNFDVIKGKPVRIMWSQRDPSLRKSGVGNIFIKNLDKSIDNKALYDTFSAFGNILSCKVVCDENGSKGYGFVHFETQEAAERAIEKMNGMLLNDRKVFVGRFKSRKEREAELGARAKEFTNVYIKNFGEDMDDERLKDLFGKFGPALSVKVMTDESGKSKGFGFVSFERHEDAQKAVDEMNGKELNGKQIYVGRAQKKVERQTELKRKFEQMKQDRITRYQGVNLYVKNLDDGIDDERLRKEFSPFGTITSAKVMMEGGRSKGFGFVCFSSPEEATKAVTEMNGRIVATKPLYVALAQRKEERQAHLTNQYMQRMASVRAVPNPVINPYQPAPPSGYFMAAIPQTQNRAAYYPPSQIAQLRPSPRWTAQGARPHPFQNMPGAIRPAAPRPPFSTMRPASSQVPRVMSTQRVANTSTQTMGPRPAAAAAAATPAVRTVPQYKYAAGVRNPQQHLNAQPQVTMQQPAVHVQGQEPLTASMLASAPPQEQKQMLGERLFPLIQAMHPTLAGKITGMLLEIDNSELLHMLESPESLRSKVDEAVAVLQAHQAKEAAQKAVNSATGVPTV
eIF4E-4G inh = blocks eIF4E binding to eIF4G | P63073+Q04637 | TR-FRET eIF4E-eIF4GI(517-606) binding, 2 h | inhibition, % at 21.7 µM | 0.37% of 220,000 active;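 active = inhibition above about 30%, limit read from the data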
MLLE-PAM2 inh = blocks PAM2 peptide binding to the PABP1 MLLE domain; AID 588489; 0.36% of 360,000 active; inhibition, % at 20 µM; GST-MLLE / FITC-PAM2 fluorescence polarization; P11940; in the data active = inhibition above about 35%, passing the limit was not always enough
PfM18AAP inh-1 = blocks P. falciparum M18 aspartyl aminopeptidase; AID 1822; recombinant PfM18AAP, H-Glu-NHMec fluorogenic cleavage; inhibition, % at 7.35 µM; 1.2% of 290,000 active;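 active = inhibition above the campaign mean inhibition over all tested compounds plus 3 SD, cut at about 28% in these data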
PfM18AAP inh-2 = confirmation of Plasmodium falciparum M18 aspartyl aminopeptidase inhibitors; shares compounds with PfM18AAP inh-1; recombinant PfM18AAP, H-Glu-NHMec fluorogenic cleavage; inhibition, % at 7.35 µM; 28% of 2,400 active; AID 2170;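 active = mean inhibition over replicate wells above the hit cutoff set for the earlier primary screen, cut at about 29% in these data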
CTSL1 confirm = counter-screen for PFM18AAP inhibitors: confirmation of human cathepsin L inhibitors; shares compounds with PfM18AAP inh-1; purified cathepsin L1, Z-Leu-Arg-MCA fluorescence; inhibition, % at 5.96 µM; 2,400 tested, under 10 active;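 active = average inhibition across replicates above the hit cutoff set in the earlier primary screen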
Numbers stand for hits. An excerpt weighted towards active compounds, which were near 2.4% of everything screened. Unless noted, the rule behind the calls is not given here.

What do the screens show for `CCOC(=O)c1ccc(NC(=O)CSC(=S)N2CCOCC2)cc1`?
eIF4H FP inh: inactive; PERK inh: inactive; PABP polyA inh: inactive; eIF4E-4G inh: inactive; MLLE-PAM2 inh: inactive; PfM18AAP inh-1: inactive

Results for COc1ccc(-n2c(C)cc(/C=C/c3nc(O)c([N+](=O)[O-])c(=O)[nH]3)c2C)cc1 ?
eIF4H FP inh: inactive; PERK inh: inactive; PABP polyA inh: inactive; eIF4E-4G inh: inactive; MLLE-PAM2 inh: inactive; PfM18AAP inh-1: inactive

Results for O=C(C1=C[C@H](c2ccc3c(c2)OCO3)C[C@H](OCc2ccc(CO)cc2)O1)N1CCCCCCC1 ?
eIF4H FP inh: inactive; PERK inh: inactive; PABP polyA inh: inactive; eIF4E-4G inh: inactive; MLLE-PAM2 inh: inactive; PfM18AAP inh-1: 32.7; PfM18AAP inh-2: inactive; CTSL1 confirm: inactive

How did Cc1ccccc1OCC(=O)NCC(=O)OCC(=O)c1ccc([N+](=O)[O-])cc1 do in these assays?
eIF4H FP inh: inactive; PABP polyA inh: inactive; MLLE-PAM2 inh: inactive; PfM18AAP inh-1: 46.3; PfM18AAP inh-2: inactive; CTSL1 confirm: inactive

How did COc1cccc(NC(=O)CN(C)C(=O)c2ccccc2-c2nc3ccccc3s2)c1 do in these assays?
MLLE-PAM2 inh: inactive

What do the screens show for `CN(C)/C=C1\NC(=S)N(c2ccc(Cl)cc2)C1=O`?
eIF4H FP inh: inactive; PERK inh: inactive; PABP polyA inh: inactive; eIF4E-4G inh: inactive; MLLE-PAM2 inh: inactive; PfM18AAP inh-1: 67; PfM18AAP inh-2: 44; CTSL1 confirm: inactive

What do the screens show for `Cc1cc(C)cc(NC(=O)NNC(=O)c2cc3occc3[nH]2)c1`?
eIF4H FP inh: inactive; PABP polyA inh: inactive; MLLE-PAM2 inh: inactive; PfM18AAP inh-1: 56; PfM18AAP inh-2: inactive; CTSL1 confirm: inactive

Results for CCCC(=O)Nc1ccc(C(=O)N/N=C2\CC(=O)CC(C)(C)C2)cc1 ?
eIF4H FP inh: inactive; PERK inh: inactive; PABP polyA inh: inactive; eIF4E-4G inh: inactive; MLLE-PAM2 inh: inactive; PfM18AAP inh-1: 39; PfM18AAP inh-2: inactive; CTSL1 confirm: inactive

How did Cc1cc2nc(SCC(=O)Nc3ccccc3C(=O)O)[nH]c2cc1C do in these assays?
eIF4H FP inh: inactive; PERK inh: inactive; PABP polyA inh: inactive; eIF4E-4G inh: inactive; MLLE-PAM2 inh: inactive; PfM18AAP inh-1: inactive

How did CC(=O)N1CCC(=NNc2ncc(C(F)(F)F)cc2Cl)CC1 do in these assays?
eIF4H FP inh: inactive; PERK inh: inactive; PABP polyA inh: inactive; eIF4E-4G inh: inactive; MLLE-PAM2 inh: inactive; PfM18AAP inh-1: 33; PfM18AAP inh-2: inactive; CTSL1 confirm: inactive

Results for O=C(NCC1CC1)c1ccc2sc([C@@H]3O[C@H](CO)[C@H](O)[C@H](O)[C@H]3O)nc2c1 ?
MLLE-PAM2 inh: inactive

How did NC(=O)c1sc2nc(-c3ccccc3)ccc2c1N do in these assays?
eIF4H FP inh: inactive; PABP polyA inh: inactive; MLLE-PAM2 inh: inactive; PfM18AAP inh-1: inactive

Results for CCCCCc1nnc(NC(=O)CN2C(=O)C3CCCCC3C2=O)s1 (centres undefined) ?
eIF4H FP inh: inactive; PABP polyA inh: inactive; MLLE-PAM2 inh: inactive; PfM18AAP inh-1: inactive

Results for CCCNC(=O)C(Cc1ccc(C(F)(F)P(=O)(OCC)OCC)cc1)NC(=O)c1ccc(C#N)cc1 (centres undefined) ?
MLLE-PAM2 inh: inactive

How did O=C(c1cccc(S(=O)(=O)N2CCc3ccccc3C2)c1)N1CCN(c2ccc(O)cc2)CC1 do in these assays?
eIF4H FP inh: inactive; PERK inh: inactive; PABP polyA inh: inactive; eIF4E-4G inh: inactive; MLLE-PAM2 inh: inactive; PfM18AAP inh-1: 36; PfM18AAP inh-2: inactive; CTSL1 confirm: inactive

How did CC(=O)N1CCN(S(=O)(=O)c2ccc(C)cc2)C1c1ccc(N(C)C)cc1 (centres undefined) do in these assays?
eIF4H FP inh: inactive; PERK inh: inactive; PABP polyA inh: inactive; eIF4E-4G inh: inactive; MLLE-PAM2 inh: inactive; PfM18AAP inh-1: 36; PfM18AAP inh-2: inactive; CTSL1 confirm: inactive

How did CCOc1ccccc1C(=O)NCC(=O)N(C)Cc1cccnc1 do in these assays?
eIF4H FP inh: inactive; PABP polyA inh: inactive; MLLE-PAM2 inh: inactive; PfM18AAP inh-1: inactive

Source: PubChem (several laboratories)
